Whole data set: some 33,000 sequences, median “E-score (-0.5 to 0.5)” near -8e-05, cut for the highest 2% near 0.23. What follows is part of a selection rich in the highest values, with near analogues and random picks from the rest.
Target: T1, Nrg2 (UniProt P38082)
T1 sequence: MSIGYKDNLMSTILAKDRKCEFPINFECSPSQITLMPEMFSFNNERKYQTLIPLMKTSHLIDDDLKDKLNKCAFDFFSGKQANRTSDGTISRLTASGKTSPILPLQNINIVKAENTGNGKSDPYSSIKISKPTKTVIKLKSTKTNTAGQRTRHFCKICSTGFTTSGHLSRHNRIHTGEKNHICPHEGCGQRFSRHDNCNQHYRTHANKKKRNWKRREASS
Test: PBM E-score (8-mer binding enrichment) (E-score (-0.5 to 0.5)); higher = stronger / more preferred TF binding
Conditions: protein concentration: 100 nM; construct: GST-full length
Procedure, shortened: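 Bound GST-tagged yeast transcription factors, applied at about 100-200 nM to double-stranded universal all-10-mer Agilent arrays, were detected with fluorescent anti-GST. Scans were normalised with masliner. A modified Wilcoxon-Mann-Whitney statistic, the E-score, was assigned to each ungapped eight-base word pooled with its reverse complement by the Universal PBM Analysis Suite.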

| Sequence | PBM E-score |
| --- | --- |
| CATTGACG | -0.0426 |
| ATAGTCGG | -0.122 |
| GTACGAGA | 0.0861 |
| CGCGGATC | 0.037 |
| GGTTTCGA | 0.191 |
| CGATATTA | 0.23 |
| CTTGTGCC | -0.222 |
| AGTAGTTA | 0.0579 |
| CGCGGGCA | 0.281 |
| ATCATTTC | 0.242 |
| CTGGAATC | -0.164 |
| GACTGAGA | -0.102 |
| AGGGACGC | 0.196 |
| CACAGCCA | -0.0609 |
| GATACATC | 0.134 |
| ATTAATCA | 0.171 |
| CAGCGTTC | 0.0488 |
| GTGGATTA | 0.0668 |
| ATTCAGGC | 0.106 |
| CGCAGCTA | -0.0329 |
| CTAAATAC | 0.0507 |
| AGTGAAAG | -0.0491 |
| GGATATTA | 0.147 |
| TGTTGTAA | 0.102 |

| Sequence | PBM E-score |
| --- | --- |
| AAAGATAA | 0.112 |
| CAGCCAGC | -0.115 |
| AGCTAGCG | 0.00875 |
| ATATCGCG | 0.331 |
| ATTGATTC | 0.244 |
| ATGTCCCA | -0.0945 |
| GATAGCAA | 0.0872 |
| GAACCCAA | 0.0482 |
| CGGACGAA | 0.233 |
| AATGAAGG | 0.0439 |
| TAACACTA | 0.248 |
| ATTCGGGA | 0.0112 |
| CACAGCGC | 0.156 |
| CTGGGTCC | -0.288 |
| ATCGCGCC | 0.201 |
| ACGCGCAG | 0.025 |
| CCCAACTA | 0.174 |
| GTCGCGAC | 0.37 |
| AACCCGCG | 0.267 |
| CACCTCGA | 0.256 |
| AGGCGCCC | -0.0716 |
| CGGGTGAA | 0.16 |
| AAGACCCG | 0.0509 |
| GCAGTGGC | -0.173 |

| Sequence | PBM E-score |
| --- | --- |
| AACGCGAA | 0.249 |
| CGCGAAGA | 0.12 |
| ACAGAGAC | 0.00483 |
| AGGGTTAC | -0.14 |
| GGCAACTA | 0.194 |
| ATAGGGAC | 0.139 |
| CTGGACCA | -0.0552 |
| TAACCGAA | -0.0477 |
| ATTGATTG | 0.142 |
| AACAAAGG | 0.0899 |
| GTCAGGGA | 0.18 |
| GCAGGGAA | 0.238 |
| TAGTTTCA | 0.258 |
| ATGAAGTC | -0.0277 |
| AGCAGCCA | 0.0226 |
| CCTAAGGC | -0.191 |
| GTGGTCCA | 0.0422 |
| AAGTCTAT | -0.0746 |
| GCCTGACA | -0.173 |
| GATTAATA | 0.29 |
| CAGCAATC | 0.0368 |
| CTAGTACA | 0.0576 |
| GATTGGCA | -0.0954 |
| GCAACTAA | 0.288 |

| Sequence | PBM E-score |
| --- | --- |
| ACCTCGAG | 0.281 |
| GTACTAGA | -0.00429 |
| TAAGCAAA | 0.0437 |
| CAGTGAAC | 0.248 |
| CTTAGTAA | 0.0233 |
| GTCCCCAC | -0.178 |
| ATTGTCGG | 0.247 |
| AAAATGAC | 0.0768 |
| AGTCCATA | 0.0684 |
| TCGTTGAA | -0.0977 |
| CGTGGGGA | 0.121 |
| AAGTTTCA | 0.149 |
| CTACCACC | -0.166 |
| ACATAGTA | 0.0458 |
| CAACTCGA | 0.0207 |
| AGAACGAA | 0.179 |
| AGTAGTAT | 0.114 |
| ACGGTCGC | -0.131 |
| ATTTCTCG | 0.285 |
| AATGGCAT | 0.26 |
| AGCCGACT | -0.111 |
| AAATACAA | 0.0802 |

— the supplement of paper PMC3334620
